# GIRK2 activator = activators of NPY4-receptor-primed GIRK2 channels, summary, cell-based, HEK293, thallium flux; HEK293 GIRK2/NPY4 cells, thallium flux fluorescence; 34,000 tested, under 10 active; G protein-activated inward rectifier potassium channel 2 (Homo sapiens), P48051; activation (% efficacy), % for hits at 37.5 µM; AID 1259324, 2017;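 active = primary screen hit, no activity in plain HEK293 cells, and in GIRK2-only cells above 5% efficacy rising with concentration; inactive = the rest, including fluorescent compounds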;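 note: efficacy is normalized control-subtracted fluorescence 15 s after thallium addition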
# AMPAR-TARP mod = modulators of GluA2-stargazin AMPA receptor complexes, primary screen, cell-based, membrane potential dye; HEK293 GluA2+stargazin, membrane potential dye (FDSS), glutamate EC50; hits were called plate by plate, in both directions; 3.5% of 40,000 active; AID 1259245, 2017; calls only at 30 µM;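 active = any of four per-well response measures lying three or more SD from its plate-wide compound average, in either direction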
# Calls only; – = inactive; · = not tested or not shown; + = active, no number. This excerpt belongs to a sample that is enriched for hits.
SMILES,GIRK2 activator,AMPAR-TARP mod
O=C(NC1CCCCCC1)c1n[nH]c2ccccc12,·,–
O=C(c1cccs1)N(C(=O)N1CCCCC1)c1cccc(Cl)c1,–,–
CSCCC(C)(O)CNC(=O)c1cc2ccccc2o1 (stereo unspecified),–,+
Cc1ccnc(Nc2ccc(N3CCN(S(=O)(=O)c4ccc(F)cc4)CC3)nn2)c1,–,·
CCOC(=O)CC(=O)CSc1nc2sc3c(c2c(=O)n1-c1ccccc1)CCC3,·,–
CCN(CC)c1ccc(NC(=O)c2csc3c2CCCC3)cc1,·,–
Cc1nn2c(N3CCN(c4ccccn4)CC3)cc(C(C)C)nc2c1-c1ccccc1,–,–
C=CCCC(=O)NCC#CCN1CCc2ccccc2C1,–,–
COc1cccc(NC(=O)c2nnn(Cc3cccc(Br)c3)c2N)c1,–,–
NC(=O)CSc1nc(-c2ccccc2)c(NC(=O)c2cccc(Cl)c2)s1,–,+
O=C(/C=C/c1ccc2c(c1)OCO2)Nc1ccc2c(c1)N(C(=O)C1CC1)CC2,–,+
COC(=O)c1sccc1S(=O)(=O)N(CC(=O)Nc1ccccc1OC)c1ccccc1,–,–
COc1cccc(C(=O)N2CCN(c3ncnc4c3nnn4C)CC2)c1,–,–
Cc1[nH]c(=O)[nH]c(=O)c1CC(=O)Nc1nc(-c2ccco2)cs1,–,–
CCCc1c(C(=O)NC2CCCC2)nnn1-c1ccc(Cl)cc1,–,+
CC1CCN(c2nc3c(c(=O)[nH]c(=O)n3C)n2CC(O)c2ccccc2)CC1 (stereo unspecified),·,–
CN(C)C(CNC(=O)C1(c2ccc(Cl)cc2)CCCC1)c1ccsc1 (stereo unspecified),–,+
Cc1ccc(C)c(-c2nnc(NC(=O)c3ccc(S(=O)(=O)N(C)C4CCCC4)cc3)o2)c1,·,–
COc1ccc(CCNC(=O)C2CN(C(C)=O)C2)cc1,–,–
CCn1c(C2CC(=O)N(Cc3ccccc3)C2)nc2ccccc21 (stereo unspecified),·,–
CCOc1ccc(C)cc1S(=O)(=O)Nc1ccc2c(c1)N(S(=O)(=O)CC)CCC2,·,–
COc1cc(OC)cc(C(=O)Nc2nnc(-c3ccc(Br)s3)o2)c1,–,+
Cc1ccc(-n2ccnc2N2CCN(C(=O)C3CC3)CC2)cc1,–,·
Cc1cccc(C)c1NC(=O)COc1ccc2c(C)cc(=O)oc2c1C,·,–
CN(C(=O)Cn1cnc2c(-c3ccccc3)csc2c1=O)c1ccc(F)cc1,–,–
SMILES,GIRK2 activator,AMPAR-TARP mod
CCCCN(C)C(=O)Cn1c(C2CC(=O)N(Cc3ccc(F)cc3)C2)nc2ccccc21 (stereo unspecified),–,+
COc1ccc(S(=O)(=O)N2CCN(c3ccc(Nc4cccc(C)n4)nn3)CC2)cc1Cl,–,+
CC(=O)c1cc(C(=O)OCC(=O)Nc2ccc(Br)cc2)c2ccccn12,·,–
CSc1cccc(C(=O)Nc2c3c(nn2C)CCC3)c1,–,–
COc1cccc(CSc2n[nH]c(=O)c3cc(-c4ccc(F)cc4)nn23)c1,–,·
CSc1ccccc1C(=O)N(C(=O)N1CCCCC1)c1ccc(Cl)cc1,·,–
O=C(Cc1ccc(F)cc1)NNC(=O)c1cccn(Cc2ccc(Cl)c(Cl)c2)c1=O,–,–
O=c1nc(SCc2cccc(Cl)c2)c2c(n1CC1CCCO1)CCCC2 (stereo unspecified),–,+
CSc1ccccc1C(=O)N1CCC(c2cccs2)CC1,–,+
COc1ccc(-c2csc(NC(=O)Cc3ccc(S(C)(=O)=O)cc3)n2)cc1,·,–
CC(C(=O)NCc1ccc2c(c1)OCO2)n1nnc2ccccc2c1=O (stereo unspecified),–,–
CCC(=O)c1ccc(OCC(O)CN2CCN(c3ccc(C)cc3C)CC2)cc1 (stereo unspecified),·,–
COc1cccc(C(CNC(=O)Nc2ccccc2)N2CCOCC2)c1 (stereo unspecified),–,–
Cc1ccc(CN2C(=O)NC3(CCN(C(=O)Nc4ccc(F)c(Cl)c4)CC3)C2=O)cc1,–,+
COc1ccc(C(=O)Nc2ccc(N3CCCC3=O)cc2)cc1,–,+
Cc1c(O)ccc2cc(S(=O)(=O)c3ccc(F)cc3)c(=O)oc12,·,+
COc1ccccc1CNC(=O)c1ccc2c(=O)n3c(nc2c1)SCC3,–,–
COc1ccc(S(=O)(=O)NCCNc2cc(-n3ccnc3C)nc(C)n2)c(C)c1C,–,–
O=S(=O)(NCC(O)c1ccc(C(F)(F)F)cc1)c1ccc(F)c(Cl)c1 (stereo unspecified),–,+
COc1cccc(C(=O)Nc2nnc(-c3ccc(Br)s3)o2)c1,–,–
CCCNC(=O)CN1CCN(c2nccn2C)CC1,–,–
CCCc1nc2ccccc2n1Cc1ccccc1OC,·,+
Cc1ccccc1Cn1nc2ccc(S(=O)(=O)N3CCCCC3)cn2c1=O,–,–
CC(O)(CNC(=O)Cn1c(=O)oc2ccccc21)C1CC1 (stereo unspecified),–,–
CCOC(=O)Cn1c(=O)c2c(nc3n(-c4ccccc4C)c(C)cn23)n(C)c1=O,·,–
SMILES,GIRK2 activator,AMPAR-TARP mod
COc1ccc(C2(CNS(=O)(=O)c3cccnc3)CCCC2)cc1,–,–
CC(=O)Nc1ccc(NC(=O)CSc2nc(=O)n(CCCO)c3c2CCCC3)cc1,–,–
CCCN1C(=O)NC2(CCN(C(=O)Nc3cccc(C(F)(F)F)c3)CC2)C1=O,–,–
Cc1cc(NC(=O)c2ccc(N3CCCCC3)nn2)on1,–,+
COc1cc(OC)cc(C(=O)Nc2nnc(-c3ccc(C)cc3C)o2)c1,·,+
CN(C)S(=O)(=O)c1ccc(C(=O)NCCOc2cccc(C(F)(F)F)c2)cc1,–,–
COc1ccc(-c2noc(-c3c(C)cc(C)n(CC(=O)Nc4ccc(OC)c(Cl)c4)c3=O)n2)cc1,–,+
Cc1ccc(Nc2cc(C)nc(Nc3ccc(NC(=O)c4ccc5c(c4)OCO5)cc3)n2)cc1,·,–
CC(=O)N1CCc2ccc(NS(=O)(=O)CCN3C(=O)CCCC3=O)cc21,–,–
CCCc1c(C(=O)Nc2cc(OC)ccc2OC)nnn1-c1ccccc1,–,–
Cc1nc(N2CCCCC2)cc(N2CCN(C(=O)c3ncccn3)CC2)n1,–,–
Cc1cccnc1NC(=O)c1ccc(=O)n(Cc2cccc([N+](=O)[O-])c2)c1,–,+
NC(=O)c1cccc(NC(=O)c2ccoc2)c1,–,–
COc1cccc(OCC(=O)N2CCN(c3nccn3C)CC2)c1,–,–
COc1ccc(S(=O)(=O)N2CCN(c3ccc(Nc4ccccn4)nn3)CC2)cc1,–,–
CN(C)C(CNC(=O)C1(c2ccccc2)CCOCC1)c1ccsc1 (stereo unspecified),–,–
Cc1cccc(NC2SC(=O)N(Cc3ccccc3)C2=O)c1 (stereo unspecified),–,+
CCOc1ccccc1-c1nc(COC(=O)c2nnn(-c3ccc(Cl)cc3)c2C)c(C)o1,·,+

# Bioassay records from PubChem BioAssay.
